NIH3T3 tox = Cytotoxic Profiling in NIH 3T3 Cell Line of Diverse Libraries Using Quantitative High-Throughput Screening. AID 1345082, 2018. Potency, µM (titrated, usually from 96.7 µM), actives largely listed as inhibitors. NIH 3T3 viability, CellTiter-Glo ATP luminescence, 48-72 h. hit rate 4.3% among 94,000; also: nearly all actives have a fitted effect of over 55% in size
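Luminescent ATP readout (CellTiter-Glo, 10 min RT) after 48 or 72 hr compound exposure of NIH 3T3 cells seeded at 400 cells/well in 1536-well format; quantitative HTS.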
HEK293 tox = Cytotoxic Profiling in HEK 293 Cell Line of Diverse Libraries Using Quantitative High-Throughput Screening; HEK 293 viability, ATP luminescence (CellTiter-Glo), 48-72 h; Potency, µM (series often up to 115 µM), actives largely listed as inhibitors; hit rate 6.6% among 94,000; AID 1345083, 2018; also: nearly all actives have a fitted effect of over 60% in size
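Viability of HEK 293 cells, plated at 250 cells/well, was judged by cellular ATP after compound treatment for 48 or 72 hr. Luminescence was imaged 10 min after CellTiter-Glo addition at room temperature.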
SNCA expr inh = Primary qHTS assay for inhibitors of alpha-synuclein gene (SNCA) expression; HEK-293 SNCA-luciferase knock-in, luminescence, 24 h; Potency, µM (series often up to 57.2 µM), hits mostly inhibitors; hit rate 0.17% among 140,000; also: nearly all actives have a fitted effect of over 45% in size
HEK293 viab = GF-AFC viability counterscreen for inhibitors of alpha-synuclein gene (SNCA) expression | HEK-293-SNCA-luc viability, GF-AFC fluorescence, 24 h | Potency, µM (series often up to 57.1 µM), hits mostly cytotoxic | hit rate 0.12% among 150,000 | AID 1671193, 2021; also: nearly all actives have a fitted effect of over 30% in size
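HEK-293-SNCA-luc cells (1500/well) plated 24 h, then exposed 24 h to a dilution series; GF-AFC added 30 min at 37C, fluorescence 405/540 nm; normalised to medium-only and DMSO wells, Hill fit.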
hNpr1 antagonist = Natriuretic polypeptide receptor (hNpr1) antagonism - Primary qHTS. Atrial natriuretic peptide receptor 1 (Homo sapiens), P16066. HEK293 hNpr1 GloSensor cGMP, ANP-stimulated luminescence. Potency, µM (highest dose often 46.3 µM), most hits filed as inhibitors. hit rate 1.6% among 76,000. AID 1347048, 2019; calls by dose curve; also: nearly all actives have a fitted effect of over 60% in size
Target sequence (P16066 whole entry, looked up): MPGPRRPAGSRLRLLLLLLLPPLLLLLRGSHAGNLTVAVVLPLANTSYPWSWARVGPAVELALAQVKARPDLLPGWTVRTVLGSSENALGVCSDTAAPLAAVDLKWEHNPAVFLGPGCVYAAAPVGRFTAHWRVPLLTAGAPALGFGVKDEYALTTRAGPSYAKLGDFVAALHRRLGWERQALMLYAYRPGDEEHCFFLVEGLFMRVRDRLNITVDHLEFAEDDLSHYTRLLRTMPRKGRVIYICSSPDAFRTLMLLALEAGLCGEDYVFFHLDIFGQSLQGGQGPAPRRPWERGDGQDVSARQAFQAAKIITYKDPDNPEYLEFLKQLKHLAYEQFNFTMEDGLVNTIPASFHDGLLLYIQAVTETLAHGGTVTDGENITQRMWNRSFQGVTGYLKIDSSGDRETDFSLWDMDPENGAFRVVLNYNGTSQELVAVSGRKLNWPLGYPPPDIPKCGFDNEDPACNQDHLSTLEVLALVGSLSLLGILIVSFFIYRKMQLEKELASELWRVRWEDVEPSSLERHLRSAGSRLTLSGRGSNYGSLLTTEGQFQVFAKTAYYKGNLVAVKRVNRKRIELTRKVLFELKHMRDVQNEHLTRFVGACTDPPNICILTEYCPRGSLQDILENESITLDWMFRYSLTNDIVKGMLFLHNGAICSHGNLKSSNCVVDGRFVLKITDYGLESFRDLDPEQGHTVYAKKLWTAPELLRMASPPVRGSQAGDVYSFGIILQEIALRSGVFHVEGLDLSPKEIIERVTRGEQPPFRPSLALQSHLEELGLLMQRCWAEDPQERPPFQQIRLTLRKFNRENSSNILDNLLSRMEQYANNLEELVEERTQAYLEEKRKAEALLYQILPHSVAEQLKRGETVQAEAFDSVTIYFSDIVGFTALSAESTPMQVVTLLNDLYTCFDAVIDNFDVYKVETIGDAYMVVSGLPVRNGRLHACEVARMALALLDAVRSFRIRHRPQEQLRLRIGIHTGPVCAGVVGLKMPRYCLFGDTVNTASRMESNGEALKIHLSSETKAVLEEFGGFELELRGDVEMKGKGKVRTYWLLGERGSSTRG
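HEK293 cells stably expressing human Npr1 and cGMP GloSensor pGS-40F, loaded 2 h with 2% GloSensor reagent, given compound 30 min at room temperature. Luminescence read before and 20 min after 0.1 nM hNppA.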
FLuc inh-1 = Firefly luciferase inhibition profiling of diverse chemical library using quantitative high-throughput screening; hit rate 2.5% among 76,000; AID 1347043, 2019; purified P. pyralis luciferase, luminescence, biochemical; Potency, µM (doses to about 115 µM), most hits filed as inhibitors; Luciferin 4-monooxygenase (Photinus pyralis), P08659; also: nearly all actives have a fitted effect of over 65% in size
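FLuc 10nM, D-luciferin 10uM, ATP 10uM, Mg acetate 10mM, Tris acetate pH 7.5, Tween/BSA; cpd qHTS; enzyme added last; CCD luminescence.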
FLuc SDR no ATP = Firefly luciferase (FLuc-C-HiBiT) SDR gain of signal screen - without ATP | shares compounds with FLuc inh-1 | Purified FLuc-C-HiBiT, Nano-Glo HiBiT luminescence, no ATP | hit rate 7.8% among 1,300 | AID 1963318, 2024 | Potency, µM (titrated, usually from 32.7 µM), most hits filed as activators; also: nearly all actives have a fitted effect of over 55% in size
FLuc SDR ATP = Firefly luciferase (FLuc-C-HiBiT) SDR gain of signal screen - plus ATP; AID 1963319, 2024; Potency, µM (doses to about 32.7 µM), hits mostly activators; purified FLuc-C-HiBiT + ATP, HiBiT complementation luminescence; shares compounds with FLuc inh-1; hit rate 8.7% among 1,300;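 also: signal reports ligand binding via conformational change of the enzyme rather than luciferase catalysis; nearly all actives have a fitted effect of over 55% in size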
FLuc inh-2 = Firefly luciferase (FLuc-C-HiBiT) enzymatic inhibition screen - Functional assay | shares compounds with FLuc inh-1 | purified FLuc-C-HiBiT enzyme, luciferin luminescence | Potency, µM (titrated, usually from 32.7 µM), usual class: inhibitors | hit rate 42% among 1,300 | AID 1963320, 2024; also: nearly all actives have a fitted effect of over 70% in size
A number is an active result; [ ] = dose if it differs, or a comment. Rows were chosen to be rich in hits. Some 7.4% of all compounds tested hit in one or more screens of this group. Unless noted, calls follow the shape of the dose curve; as a rule, active = well fitted curve in the direction sought with a large enough effect; inconclusive = small, poorly fitted or top-dose-only effect, or another doubt; inactive = no such curve, though single readings can be large; an effect the other way counts as inactive or inconclusive.

How did COc1cccc(-c2ncc3c(n2)OCCN(c2ccccc2)C3=O)c1 do in these assays?
NIH3T3 tox: 8.91µM; HEK293 tox: 10µM; SNCA expr inh: inconclusive; HEK293 viab: inactive; hNpr1 antagonist: 8.91µM; FLuc inh-1: 0.398µM; FLuc SDR no ATP: 3.21µM; FLuc SDR ATP: inconclusive; FLuc inh-2: 1.8µM

How did CN(C)c1cccc(C(=O)NC2CCN(c3cc(-c4ccccc4)[nH]n3)C2)c1 (stereo not given) do in these assays?
NIH3T3 tox: inconclusive; HEK293 tox: inconclusive; SNCA expr inh: inactive; HEK293 viab: inactive; hNpr1 antagonist: inactive; FLuc inh-1: 7.1µM; FLuc SDR no ATP: inactive; FLuc SDR ATP: 7.9µM; FLuc inh-2: 7µM

How did COCCn1c(=O)c(C(=O)N2CCN(C(=O)c3cccc(Cl)c3)CC2)nc2cccnc21 do in these assays?
NIH3T3 tox: inactive; HEK293 tox: inactive; SNCA expr inh: inactive; HEK293 viab: inactive

How did O=C1CN(S(=O)(=O)c2ccccc2)CC2(CCCCC2)N1CC1CC1 do in these assays?
NIH3T3 tox: inconclusive; HEK293 tox: inconclusive; SNCA expr inh: inactive; HEK293 viab: inactive

What do the screens show for `COCC(=O)NCCc1ncc(C)n1C1CCCCCC1`?
NIH3T3 tox: inactive; HEK293 tox: inactive; SNCA expr inh: inactive; HEK293 viab: inactive

Results for COc1ccc(Nc2cc(C)c3cc(NC(=O)c4ccccc4Cl)ccc3n2)cc1 ?
SNCA expr inh: inactive; HEK293 viab: inactive

What do the screens show for `COc1ccc(Cn2c(=O)c(C(=O)N3CCN(C(=O)c4ccccc4)CC3)nc3cccnc32)cc1`?
NIH3T3 tox: inactive; HEK293 tox: inactive; SNCA expr inh: inactive; HEK293 viab: inactive[12.5 µM]

How did COCC(=O)N1CCc2nc(C)nc(-c3ccc(OC)cc3)c2C1 do in these assays?
NIH3T3 tox: inactive; HEK293 tox: inactive; SNCA expr inh: inactive; HEK293 viab: inactive; hNpr1 antagonist: inactive; FLuc inh-1: inactive; FLuc SDR no ATP: inactive; FLuc SDR ATP: inactive; FLuc inh-2: inactive

What do the screens show for `Cc1ncccc1-c1nc2cc(C(=O)NCC3CCCCC3)ccc2o1`?
NIH3T3 tox: inactive; HEK293 tox: inactive; SNCA expr inh: inactive; HEK293 viab: inactive

How did Cc1onc(-c2cnn(C)c2NCc2ccc(C#N)cc2)c1C(=O)N(C)c1cccnc1 do in these assays?
NIH3T3 tox: inconclusive; HEK293 tox: inactive; SNCA expr inh: inactive; HEK293 viab: inactive; hNpr1 antagonist: inactive; FLuc inh-1: inactive

How did Cc1ccc2nc(-c3ccc(NC(=O)COc4ccccc4)cc3)sc2c1 do in these assays?
SNCA expr inh: inactive; HEK293 viab: inactive; FLuc SDR no ATP: inactive; FLuc SDR ATP: inactive; FLuc inh-2: 6.2µM

Results for COc1ccc(OCC2(C)COc3ccc(C(=O)N(C)C)cc3N2)cc1 (stereo not given) ?
NIH3T3 tox: inactive; HEK293 tox: inconclusive; SNCA expr inh: inconclusive; HEK293 viab: inconclusive; hNpr1 antagonist: inconclusive; FLuc inh-1: inactive
